This is an account of results in PubChem BioAssay (NCATS).

A short description of assay [1]: NCATS anti-infectives library activity on HEK293 viability as a counter-qHTS vs the C. elegans viability qHTS (AID 1745854). Also: % is scaled to controls: 0 for no effect and ±100 for the full control effect. The method, boiled down: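 HEK293 cells, 1500 per well, exposed 24 hr at 37C in 5% CO2 to compounds in a 1:5 titration, up to 41.7 uM final. Viability read as CellTiter-Glo luminescence after 10 min at room temperature.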
For orientation: Quantitative high-throughput screening tests each substance at several concentrations.

The target of assay [2] is Metallo-beta-lactamase type 2 (Klebsiella pneumoniae) (UniProt C7C422). The assay can be described thus: qHTS to identify inhibitors of the New Delhi Metallo-beta-lactamase (NDM): assay validation screen against the NCATS LOPAC Collection (AID 1794843).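 Also: nitrocefin turnover by NDM-1 measured as 485 nm absorbance at plateau; % is scaled to controls: 0 for no effect and ±100 for the full control effect.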 Put shortly:
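NDM-1 at 2 nM final in 50 mM HEPES pH 7.0, 1 uM ZnSO4, 0.01% Tween20, preincubated with LOPAC compounds pinned in DMSO; 50 uM nitrocefin (stock) added. Hydrolysis read as absorbance at 485 nm in the plateau phase.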

For assay [3], the target named is Glutathione peroxidase 1 (Homo sapiens) (UniProt P07203). The assay can be described thus: Primary qHTS Assay for Inhibitors of Recombinant Selenoprotein Glutathione Peroxidase 1 (GPX1) (AID 1845191). Also: nearly all actives have a fitted effect of over 65% in size. Also: potency is read from the fitted curve at half-maximal effect. The method, boiled down:
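GR-coupled assay: compounds preincubated 30 min at room temperature with GPX1, then reaction started with CHP; final 10 nM GPX1, 1 mM GSH, 0.5 mM CHP, 0.5 mM NADPH, 100 nM GR, 0.01% BSA, pH 7.5 Tris buffer. NADPH fluorescence (340/450 nm) read at 0 and 15 min.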

For assay [4], the target named is Phospholipid hydroperoxide glutathione peroxidase GPX4 (Homo sapiens) (UniProt P36969). The assay can be described thus: Primary qHTS Assay for Inhibitors of Recombinant Selenoprotein Glutathione Peroxidase 4 (GPX4) (AID 1845192). Also: nearly all actives have a fitted effect of over 65% in size. Also: potency is read from the fitted curve at half-maximal effect. As to activity change, negative = inhibition: % is scaled to controls: 0 for no effect and ±100 for the full control effect. Put shortly: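 GR-coupled assay: recombinant GPX4 preincubated 30 min with compound at room temperature; final 200 nM GPX4, 1 mM GSH, 0.5 mM cumene hydroperoxide, 0.5 mM NADPH, 100 nM GR, 0.01% BSA, pH 7.5 Tris. NADPH fluorescence (340/450 nm) read at 0 and 15 min.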

The nature of assay [5]: Quantitative High-Throughput drug screen in 47 multiple myeloma cell lines against the NCATS MIPE library collection: FR4_PLB cell viability assay (AID 1918924; also: nearly all actives have a fitted effect of over 35% in size; also: potency is read from the fitted curve at half-maximal effect). Put shortly: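 Inhibition of cell viability is measured here. Each line was plated at 500 cells per well, treated with MIPE 4.0 drugs, kept 48 hours at 37C, then assayed for ATP content by CellTiter-Glo luminescence.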

For assay [6], the target named is Catechol O-methyltransferase (Homo sapiens) (UniProt P21964). The assay can be described thus: Confirmatory Screen for Target Class Profiling of Small Molecule Inhibitors of Methyltransferases (AID 1745852; calls by dose curve; also: potency is read from the fitted curve at half-maximal effect; as to activity change, negative = inhibition: % is scaled to controls: 0 for no effect and ±100 for the full control effect). Conditions: MTase-Glo luminescence, SAH detection, recombinant enzyme; measured here: COMT max response; stronger effect = lower value.
Assay [7] has as its target Guanidinoacetate N-methyltransferase (Homo sapiens) (UniProt Q14353). The description is as above. Conditions: MTase-Glo luminescence, SAH detection, recombinant enzyme; activity change, negative = inhibition: at 57.3 µM (top of the series) unless noted.
The target in assay [8] is Nicotinamide N-methyltransferase (Homo sapiens) (UniProt P40261). Described as above. Conditions: MTase-Glo luminescence, SAH detection, recombinant enzyme; measured here: NNMT max response; stronger effect = lower value.
For assay [9], the target named is Phenylethanolamine N-methyltransferase (Homo sapiens) (UniProt P11086). The description is as above. Conditions: MTase-Glo luminescence, SAH detection, recombinant enzyme; measured here: PNMT max response; stronger effect = lower value.
A short description of assay [10]: Quantitative High-Throughput drug screen in 47 multiple myeloma cell lines against the NCATS MIPE library collection: Delta47_JCRB cell viability assay (AID 1918925; also: nearly all actives have a fitted effect of over 45% in size; also: potency is read from the fitted curve at half-maximal effect). Put shortly:
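Myeloma cells (500 per well) were exposed to MIPE 4.0 compounds by pin transfer and incubated 48 hours at 37C, 5% CO2. Viability was read as ATP by CellTiter-Glo luminescence, normalised to DMSO (100%) and media-only (0%) wells.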

A short description of assay [11]: Viability counterscreen for antagonist of constitutive androstane receptor (CAR) against the NCATS DSHEA and TCM libraries (AID 1794837).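 Also: compound exposure lasted 24 h before viability reading; 0% is about no effect.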 The method, boiled down: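 Cells: HepG2 line carrying CYP2B6 reporter and hCAR, seeded and attached 5 h. Then pin-transferred test substances plus agonist CITCO at 48 uM final; 24 h incubation; fluorogenic viability reagent, 1 h.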

Assay [12] in a line: Viability counterscreen for agonist of constitutive androstane receptor (CAR) against the NCATS DSHEA and TCM libraries (AID 1794838).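 Also: HepG2 cells with CYP2B6 reporter and hCAR plus 0.75 µM PK11195 antagonist; 0% is about no effect.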 The method, boiled down:
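Cell health was measured as CellTiter-Fluor signal in HepG2-CYP2B6-hCAR cells treated for 24 h with substances alongside the hCAR antagonist PK11195 (0.75 uM final).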

Assay [13] is described as follows: HepG2 viability counterscreen (readout 2: ATP content) against the NCATS DSHEA and TCM libraries (AID 1794840). Also: 0% is about no effect. Put shortly:
(§1)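 Same wells read twice: first fluorescence from cleaved GF-AFC substrate (25 uM final, 30 min, 37C) for live-cell protease, then CellTiter-Glo luminescence after 30 min at room temperature for ATP. HepG2 cells were exposed ~24 h to substances.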
Background: The purpose of a counterscreen is to sort out artefacts and off-target activity.

Assay [14] is described as follows: HepG2 viability counterscreen (readout 1: protease activity) against the NCATS DSHEA and TCM libraries (AID 1794841).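 Also: cells exposed to compounds for about 24 h before the protease read; 0% is about no effect.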 The method, boiled down:
as §1

A short description of assay [15]: NCATS anti-infectives library activity on the primary C. elegans qHTS viability assay (AID 1745855; calls by dose curve; also: potency is read from the fitted curve at half-maximal effect). The method, boiled down: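 Viability is taken from GFP fluorescence of PE254-GFP-FLuc C. elegans imaged by laser cytometry over 7 days. Ten L1 worms per well grow at 21 °C on TOP10 E. coli capsules with titrated compound; levamisole marks toxicity.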

Inconclusive results are not listed. Some structures have more than one record in an assay (separate samples or runs), and their calls can disagree. The source made the active and inactive calls. Unless noted, calls follow the shape of the dose curve; as a rule, active = well fitted curve in the direction sought with a large enough effect; inconclusive = small, poorly fitted or top-dose-only effect, or another doubt; inactive = no such curve, though single readings can be large; an effect the other way counts as inactive or inconclusive.

Chain of Nicotinamide N-methyltransferase (Homo sapiens) (P40261 whole entry, looked up): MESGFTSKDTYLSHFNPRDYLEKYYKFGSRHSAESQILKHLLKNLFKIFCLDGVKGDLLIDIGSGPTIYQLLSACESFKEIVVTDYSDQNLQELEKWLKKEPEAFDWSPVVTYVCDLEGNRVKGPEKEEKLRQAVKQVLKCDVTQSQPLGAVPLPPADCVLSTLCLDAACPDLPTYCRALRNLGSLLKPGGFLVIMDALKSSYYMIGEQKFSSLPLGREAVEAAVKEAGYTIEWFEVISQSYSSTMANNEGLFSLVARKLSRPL
Chain of Phenylethanolamine N-methyltransferase (Homo sapiens) (P11086 whole entry, looked up): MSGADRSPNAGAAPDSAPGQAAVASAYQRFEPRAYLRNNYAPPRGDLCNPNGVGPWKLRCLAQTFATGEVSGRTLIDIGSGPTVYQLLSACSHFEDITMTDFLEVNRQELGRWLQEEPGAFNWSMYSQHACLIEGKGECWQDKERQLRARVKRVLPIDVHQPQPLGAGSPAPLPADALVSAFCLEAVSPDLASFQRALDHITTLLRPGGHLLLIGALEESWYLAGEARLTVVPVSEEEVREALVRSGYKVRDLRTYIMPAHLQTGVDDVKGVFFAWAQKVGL
Chain of Glutathione peroxidase 1 (Homo sapiens) (P07203 whole entry, looked up): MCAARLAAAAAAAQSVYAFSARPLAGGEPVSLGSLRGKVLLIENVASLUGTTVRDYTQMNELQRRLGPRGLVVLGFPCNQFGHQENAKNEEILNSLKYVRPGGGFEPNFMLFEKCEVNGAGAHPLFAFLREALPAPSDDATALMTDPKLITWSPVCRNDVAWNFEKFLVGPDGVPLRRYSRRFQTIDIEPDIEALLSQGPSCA
Chain of Catechol O-methyltransferase (Homo sapiens) (P21964 whole entry, looked up): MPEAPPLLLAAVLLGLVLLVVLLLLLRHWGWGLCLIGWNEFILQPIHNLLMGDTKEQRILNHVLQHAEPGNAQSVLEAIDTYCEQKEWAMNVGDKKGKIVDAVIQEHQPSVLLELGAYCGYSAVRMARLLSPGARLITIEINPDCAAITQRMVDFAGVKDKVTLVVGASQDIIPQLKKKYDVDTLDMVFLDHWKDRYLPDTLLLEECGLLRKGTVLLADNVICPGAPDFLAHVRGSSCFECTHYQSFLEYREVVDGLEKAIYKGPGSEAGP
Chain of Phospholipid hydroperoxide glutathione peroxidase GPX4 (Homo sapiens) (P36969 whole entry, looked up): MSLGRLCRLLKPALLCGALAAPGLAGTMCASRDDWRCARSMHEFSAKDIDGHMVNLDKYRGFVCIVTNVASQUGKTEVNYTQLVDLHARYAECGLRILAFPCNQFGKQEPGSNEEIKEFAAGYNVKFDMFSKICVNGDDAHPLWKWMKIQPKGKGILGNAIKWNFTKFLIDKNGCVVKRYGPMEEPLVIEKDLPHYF
Chain of Metallo-beta-lactamase type 2 (Klebsiella pneumoniae) (C7C422 whole entry, looked up): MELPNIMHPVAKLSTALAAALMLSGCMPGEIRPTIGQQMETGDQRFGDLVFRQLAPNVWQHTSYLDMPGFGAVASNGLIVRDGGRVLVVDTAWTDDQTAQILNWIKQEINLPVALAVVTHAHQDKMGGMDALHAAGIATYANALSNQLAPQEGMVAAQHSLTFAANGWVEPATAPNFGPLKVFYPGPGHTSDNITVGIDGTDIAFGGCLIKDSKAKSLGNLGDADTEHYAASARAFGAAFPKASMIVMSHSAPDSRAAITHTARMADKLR

As for `O=C1NC(=O)C(c2ccccc2)(c2ccccc2)N1`, the outcome in assay [1] was “inactive”. The Potency entry in assay [2], in assay [3] and in [4] was “inactive” throughout.

As for `CC#CCn1c(N2CCC[C@@H](N)C2)nc2c1c(=O)n(Cc1nc(C)c3ccccc3n1)c(=O)n2C`, in [1], the outcome was “inactive”. The Potency result in [3], in [4] and in assay [5] was “inactive” each time.

As for `CC1(C)CCC2=C(O1)c1ccccc1C(=O)C2=O`, the activity in [6] was -19.8%; in assay [8], -22.7%; in [9], -16.1%. The Potency is 9.68 µM (active) in assay [7]; 16.3 µM (active) and inactive in assay [3]; 20.9 µM (active) in assay [5]; 16.6 µM (active) in assay [10]. Moreover, the Potency result in [2] and in assay [4] was “inactive” in each case.

As to `O=c1cc(-c2ccc(O)cc2)oc2cc(O)cc(O)c12`, the outcome in assay [11], in assay [12], in [13] and in assay [14] was “inactive” throughout. Further, the Potency result in assay [2], in assay [3] and in assay [4] was “inactive” throughout. In addition, the Potency in assay [5] was 23.5 µM (active); in assay [10], 10.5 µM (active).

Consider `COc1ccc(-c2nc(N3CCOCC3)c3sc(CN(C)c4ncc(C(=O)NO)cn4)cc3n2)cn1`, for which the Potency in [15] is 14.5 µM (active). For the same compound, the Potency result in assay [3] and in assay [4] was “inactive” in each case.

With `CC(C)=CC[C@@H](O)C1=CC(=O)c2c(O)ccc(O)c2C1=O`, the Potency is 16.3 µM (active) in [15], 16.1 µM (active) in assay [4], 0.662 µM (active) in [5] and 8.33 µM (active) in assay [10].

With `COc1ccc(Cc2nccc3cc(OC)c(OC)cc23)cc1OC`, the activity in [6] was -10.8%; in assay [8] it was -16.1%; in assay [9], -24.2%. In addition, the activity change, negative = inhibition in [7] is -7.19%. Further, the Potency entry in [2] and in assay [5] was “inactive” throughout.

In the case of `CCc1ccc(C=C2SC(=S)NC2=O)cc1`, the figures for the activity in assay [6], in [8] and in assay [9] were -2.96%, -15.7% and -1.21%, respectively. For the same compound, the activity change, negative = inhibition in [7] was -3.11%. Also, the Potency entry in [5] and in assay [10] was “inactive” each time.

As to `O=C(Nc1c(Cl)cncc1Cl)c1ccc(OC(F)F)c(OCC2CC2)c1`, in assay [1], the outcome was “inactive”. The Potency result in [3], in assay [4] and in assay [5] was “inactive” each time. The Potency in assay [10] was 26.4 µM (active).

Regarding `CCCCCN(C)CCC(O)(P(=O)(O)O)P(=O)(O)O`, the activity change, negative = cytotoxicity in [1] was -3.04% [at 3.71 µM] (inactive).
